Data: the supplement of paper PMC7156485
± gives the standard deviation of the averaged measurements.

Columns and labels:
Conditions in all cases: concentration: 10 µM; 24 h
HCC1569 [1] = assay: H1.0 immunofluorescence intensity relative to DMSO (% of DMSO); higher = stronger H1.0 induction
Summary of the method: (§1)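 In 384-well plates holding 800 HCC1569 or TDF cells per well in RPMI with 10% FBS, compounds were tested at 10 µM for 24 h at 37 °C in triplicate. Fixation used 3.7% formaldehyde. Staining used a rabbit anti-H1.0 antibody with an AlexaFluor 647 secondary, plus DAPI. Each value, H1.0 nuclear intensity or cell number, is a median of replicates shown as percent of the plate control, and HCC1569 values were smoothed for positional effects.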

TDF [2] = assay: as above
Summary of the method: as §1

HCC1569 [3] = assay: cell number relative to DMSO (% of DMSO); higher = more cells (less growth inhibition / toxicity)
Summary of the method: as §1

TDF [4] = assay: as above
Summary of the method: as §1

TDF [5] = assay: H1.0 immunofluorescence intensity relative to DMSO (% of DMSO); higher = stronger H1.0 induction, active = 120 or more
Summary of the method: as §1

HCC1569 [6] = assay: H1.0 immunofluorescence intensity relative to DMSO (% of DMSO); higher = stronger H1.0 induction, active = 140 or more
Summary of the method: as §1
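Wherever H1.0 immunofluorescence intensity relative to DMSO is given: TDF is a line of transformed human dermal fibroblasts of mesenchymal origin.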
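Wherever cell number relative to DMSO is given: TDF denotes transformed human dermal fibroblasts of mesenchymal origin.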

SMILES	H1.0 immunofluorescence intensity (HCC1569 [1])	H1.0 immunofluorescence intensity (TDF [2])	cell number (HCC1569 [3])	cell number (TDF [4])	H1.0 immunofluorescence intensity (TDF [5])	H1.0 immunofluorescence intensity (HCC1569 [6])
CC(=O)N[C@@H](CS)C(N)=O	103 (inactive)	96.2 (inactive)	–	–	–	–
COc1cc2nccc(Oc3ccc(NC(=O)Nc4cc(C)on4)c(Cl)c3)c2cc1OC [Tivozanib]	–	–	79.2	101	99 (inactive)	116 (inactive)
NC(=O)c1cnccn1 [Pyrazinecarboxamide]	–	–	102	106	94.2 (inactive)	110 (inactive)
CCCN(CCC)CCc1cccc2c1CC(=O)N2.Cl [Ropinirole hydrochloride]	–	–	101	95.8	96.1 (inactive)	101 (inactive)
COc1ccccc1N1CCN(CC(O)COc2cccc3ccccc23)CC1.Cl.Cl (stereo unspecified) [Naftopidil dihydrochloride]	–	–	101	106	101 (inactive)	101 (inactive)
O=C1NC(C(=O)O)CS1 (stereo unspecified) [Procysteine]	–	–	101	110	97.1 (inactive)	98.1 (inactive)
Cl.Nc1cc(Cl)c(NC2=NCCN2)c(Cl)c1 [p-Aminoclonidine hydrochloride]	–	–	100	114	97.1 (inactive)	88.3 (inactive)
CN1CCN(c2nc3cc(C(F)(F)F)ccc3n3cccc23)CC1.O=C(O)C=CC(=O)O	–	–	99.3	104	103 (inactive)	113 (inactive)
CC(C)=CCCC(C)=CCCC(C)=CCSCC(=O)O [Farnesylthoiacetic acid]	–	–	100	101	97.7 (inactive)	96.1 (inactive)
CCCCCCCCCCCCCCCCCCCCCCC(=O)O [Tricosanoic acid]	–	–	99.7	99.8	105 (inactive)	105 (inactive)
CC(C)NNC(=O)c1ccncc1 [Iproniazid]	–	–	104	103	100 (inactive)	112 (inactive)
CC1CC2C(C(O)CC3(C)C2CCC3(O)C(=O)CO)C2(C)C=CC(=O)C=C12 (stereo unspecified) [Methylprednisolone]	–	–	99.4	102	88.6 (inactive)	114 (inactive)
O=c1onc2n1-c1cc(Br)ccc1OC2	–	–	97.4	104	94 (inactive)	96 (inactive)
CCCCCCCCC=CCCCCCCCC(=O)O [9(Z)-Octadecenoic acid]	–	–	104	97.1	97.5 (inactive)	103 (inactive)
COc1ccccc1CNCCCCCCNCCCCCCCCNCCCCCCNCc1ccccc1OC.Cl.Cl.Cl.Cl [Methoctramine tetrahydrochloride]	–	–	104	87.6	103 (inactive)	98 (inactive)
NC(N)=NC(CCC(=O)O)C(=O)O (stereo not drawn) [alpha-Guanidinoglutaric acid]	–	–	104	108	92.6 (inactive)	86.2 (inactive)
Cl.O=C(OCCN1CCOCC1)C1(c2ccccc2)CCCCC1	–	–	99.8	111	90.5 (inactive)	94 (inactive)
CCCCCCCCCCCCCCCCCCCC(=O)O [Eicosanoic acid]	–	–	99.8	102	102 (inactive)	101 (inactive)
Cc1c2oc3c(C)ccc(C(=O)NC4C(=O)NC(C(C)C)C(=O)N5CCCC5C(=O)N(C)CC(=O)N(C)C(C(C)C)C(=O)OC4C)c3nc-2c(C(=O)NC2C(=O)NC(C(C)C)C(=O)N3CCCC3C(=O)N(C)CC(=O)N(C)C(C(C)C)C(=O)OC2C)c(N)c1=O (stereo unspecified) [Actinomycin D]	–	–	46.2	16.9	179 (active)	175 (active)
CC(=O)OCC1=C(C(=O)[O-])N2C(=O)C(NC(=O)Cc3cccs3)C2SC1.[Na+] (stereo unspecified) [Cephalothin sodium]	–	–	100	113	89.4 (inactive)	89.2 (inactive)
CCCNC1CCc2nc(N)sc2C1 (stereo unspecified) [Pramipexole]	–	–	101	97.5	94.4 (inactive)	107 (inactive)
CCC(C)C(=O)OC1CC(C)C=C2C=CC(C)C(CCC3CC(O)CC(=O)O3)C21 (stereo unspecified) [Lovastatin]	–	–	99.4	80.8	119 (inactive)	106 (inactive)
CCn1c(=O)[nH]c2cc(Cl)c(Cl)cc21	–	–	99.9	94.4	99.5 (inactive)	95.7 (inactive)
CCCCCCCCCC(=O)NC(CN1CCOCC1)C(O)c1ccccc1 (racemic)	–	–	99.8	93.9	96.7 (inactive)	106 (inactive)
O=[N+]([O-])c1cccc2c(Br)[nH]nc12 [3-Bromo-7-nitroindazole]	–	–	116	113	103 (inactive)	91.9 (inactive)
Cn1c(=O)c2[nH]c(-c3ccccc3)nc2n(C)c1=O [1,3-Dimethyl-8-phenylxanthine]	–	–	105	110	88 (inactive)	92 (inactive)

SMILES	H1.0 immunofluorescence intensity (HCC1569 [1])	H1.0 immunofluorescence intensity (TDF [2])	cell number (HCC1569 [3])	cell number (TDF [4])	H1.0 immunofluorescence intensity (TDF [5])	H1.0 immunofluorescence intensity (HCC1569 [6])
COc1cc(C(O)CO)ccc1OS(=O)(=O)[O-].[K+] (stereo unspecified) [MHPG sulfate potassium]	–	–	102	105	89.9 (inactive)	121 (inactive)
Nc1c2c(nc3ccccc13)CCCC2 [Tacrine]	–	–	102	97.1	95.7 (inactive)	109 (inactive)
O=C([O-])c1cc(=O)c2c(OCC(O)COc3cccc4oc(C(=O)[O-])cc(=O)c34)cccc2o1.[Na+].[Na+] [Disodium Cromoglycate]	–	–	98.4	98.3	90.6 (inactive)	103 (inactive)
O=C(O)C(=Cc1c(C(=O)O)[nH]c2cc(Cl)cc(Cl)c12)c1ccccc1	–	–	105	109	95.3 (inactive)	85 (inactive)
CCCCCCCCCCCCCCCCOCC(COP(=O)([O-])OCC[N+](C)(C)C)OC (stereo unspecified) [1-Hexadecyl-2-methylglycero-3 PC]	–	–	101	95.4	104 (inactive)	102 (inactive)
COc1cc(Cc2cnc(N)nc2N)cc(OC)c1OC [Trimethoprim]	–	–	99 ± 1.6	95.9 ± 2.8	106 (inactive)	107 (inactive)
Nc1ncn(C2OC(CO)C(O)C2O)c(=O)n1 (stereo unspecified) [5-azacytidine]	–	–	65.7	78	101 (inactive)	150 (active)
Cc1cc(NC(=O)CS(=O)(=O)c2cn(Cc3cc(Br)ccc3F)c3ccccc23)no1	–	–	82.5	99.6	90 (inactive)	151 (active)
Cc1onc(-c2ccccc2)c1C(=O)NC1C(=O)N2C1SC(C)(C)C2C(=O)[O-] (stereo unspecified) [Oxacillin]	–	–	99.8	105	91.4 (inactive)	111 (inactive)
CC(C=CC=C(C)C=CC1=C(C)CCCC1(C)C)=CC=CC=C(C)C=CC=C(C)C=CC1=C(C)CCCC1(C)C	–	–	101	106	101 (inactive)	103 (inactive)
O.Oc1cc(O)c2c(c1)OC(c1ccc(O)c(O)c1)C(O)C2 (single isomer, unassigned; (+)) [(+)-Catechin Hydrate]	–	–	98.9	110	90.6 (inactive)	91.7 (inactive)
O=C(CCCN1CC=C(n2c(=O)[nH]c3ccccc32)CC1)c1ccc(F)cc1 [Droperidol]	–	–	107	98.1	91.1 (inactive)	89.2 (inactive)
CCN1CCCC1CNC(=O)c1c(OC)ccc(I)c1O (stereo unspecified)	–	–	106	91	96.7 (inactive)	88.1 (inactive)
O=[N+]([O-])c1ccc(S(=O)(=O)NCc2ccccc2)c([N+](=O)[O-])c1 [N-Benzyl-2,4-dinitrobenzenesulfonamide]	–	–	79	58.4	117 (inactive)	123 (inactive)
Cl.NCC(O)C1CCCCCCC1 (stereo unspecified) [2-Cyclooctyl-2-hydroxyethylamine hydrochloride]	–	–	101	103	97.1 (inactive)	92.8 (inactive)
Br.Br.N=C(N)SCCc1cnc[nH]1 [Imetit dihydrobromide]	–	–	103	103	94.8 (inactive)	80.5 (inactive)
Cc1ccc(C(=CCN2CCCC2)c2ccccn2)cc1.Cl [Triprolidine hydrochloride]	–	–	106	105	97.5 (inactive)	90 (inactive)
N[C@@H](Cc1ccc(F)cc1)C(=O)O [p-Fluoro-L-phenylalanine]	–	–	104	102	93.4 (inactive)	106 (inactive)
CC(=O)NC(CS)C(=O)O (stereo unspecified) [N-Acetyl-Cysteine]	–	–	102	95.1	96.3 (inactive)	90.6 (inactive)
CC(C)C(NC(=O)OCc1ccccc1)C(=O)NC(C=O)Cc1ccccc1 (stereo unspecified)	–	–	99.5	96.2	103 (inactive)	102 (inactive)
O.O.O=c1c(O)c(-c2ccc(O)c(O)c2)oc2cc(O)cc(O)c12	–	–	90.7	89.7	101 (inactive)	116 (inactive)
CCCCCC(=O)C=CC=CCCCCCCCC(=O)O [13-Ketooctadecadienoioc acid]	–	–	99.9	97.6	95.9 (inactive)	103 (inactive)
O=C(NOCC(O)CO)c1ccc(F)c(F)c1Nc1ccc(I)cc1F (stereo unspecified)	–	–	105	104	87.3 (inactive)	94.6 (inactive)
CC(=O)O.CN=C(N)NCCCC(N)C(=O)O [NG-Monomethyl-L-arginine acetate]	–	–	100	102	95.6 (inactive)	101 (inactive)
CC(C)(C#N)c1cc(Cn2cncn2)cc(C(C)(C)C#N)c1 [Anastrozole]	–	–	102	101	99.4 (inactive)	102 (inactive)
NS(=O)(=O)c1ccc(N2CCN(CC[C@@H]3OCCc4ccccc43)CC2)cc1	–	–	101	102	99.4 (inactive)	104 (inactive)
